Laboratory results as given in the supplement of paper PMC6555819.

How the values were obtained:
Assay in all cases: PBM binding z-score (relative to random genomic background probes); higher = stronger binding; sequences stand for … in GC…GCGATTGACAGCGTAGAATGAAGG
[1] = test system: PPARg:RXRa DBDmut IVT, anti-RXR (DBD mutation: RXRa K156A/R161A, NR concentration 270 nM, RXRa partner concentration 90 nM)
Method in brief: (§1)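 Each nuclear receptor dimer, without ligand, was incubated for 1 h on custom Agilent 4×180K protein-binding microarrays. Binding was detected with antibodies against each partner (one per run), and scanned fluorescence was regression-normalized. The binding z-scores are referenced to random human genomic background probes.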

[2] = test system: PPARg:RXRa IVT, anti-PPARg (NR concentration 270 nM, RXRa partner concentration 90 nM)
Method in brief: as §1

[3] = test system: PPARg DBDmut:RXRa IVT, anti-PPARg (DBD mutation: PPARg1 K132A/R137A, NR concentration 270 nM, RXRa partner concentration 90 nM)
Method in brief: as §1

[4] = test system: PPARg DBDmut IVT, anti-PPARg (DBD mutation: PPARg1 K132A/R137A, NR concentration 270 nM)
Method in brief: as §1

[5] = test system: PPARg homodimer (NR concentration 180 nM)
Method in brief: as §1

[6] = test system: PXR:RXRa (NR concentration 270 nM, RXRa partner concentration 90 nM)
Method in brief: as §1

[7] = test system: PXR homodimer (NR concentration 270 nM)
Method in brief: as §1

[8] = test system: RARa:RXR (NR concentration 270 nM, RXRa partner concentration 90 nM)
Method in brief: as §1

[9] = test system: RARa homodimer (NR concentration 270 nM)
Method in brief: as §1

[10] = test system: RARb:RXRa (NR concentration 270 nM, RXRa partner concentration 90 nM)
Method in brief: as §1

| Sequence | PBM binding z-score [1] | PBM binding z-score [2] | PBM binding z-score [3] | PBM binding z-score [4] | PBM binding z-score [5] | PBM binding z-score [6] | PBM binding z-score [7] | PBM binding z-score [8] | PBM binding z-score [9] | PBM binding z-score [10] |
| --- | --- | --- | --- | --- | --- | --- | --- | --- | --- | --- |
| CCTTACGGGTCACTGACAGGTTATAACATTTGGA | 3.56 | 3.86 | 0.537 | 0.266 | 2.85 | 3.67 | 0.294 | 4.67 | 1.52 | 3.9 |
| ACTAGCAGGCCAAGTTTGGGTCACTCGAACAAAG | 1.03 | 1.36 | -0.745 | -0.0393 | 0.399 | 0.625 | -0.591 | 1.12 | -0.754 | 1.68 |
| CGTCCAAGGTCTAAGGTCAGTGAAGAGATGACGG | 0.385 | 1.44 | -0.479 | -0.374 | 2.23 | 2.21 | 0.498 | 3.2 | 0.608 | 3.71 |
| ACTATTAGTTGACTTAGGGCAACCGATACGACGC | -0.304 | 0.722 | 1.07 | 1.09 | -0.697 | 0.217 | 0.409 | 0.353 | 0.643 | 0.958 |
| ATAGAAAGGTCGTGAGGTGAGTATACAGAAAGGC | 0.952 | 2.43 | 1.91 | 1.19 | 2 | 3.19 | 0.712 | 4.26 | 1.11 | 3.97 |
| AGAATGAGGTTATTACGATCAGGGAATTGCGGTC | 3.27 | 2.51 | 1.02 | 0.66 | 0.902 | 1.26 | 0.487 | 1.78 | 1.21 | 1.42 |
| CGAACTAGGTCATCCAGGACAGGGAATACATTGA | 7.79 | 8.34 | 3.98 | 2.59 | 1.77 | 1.6 | 0.593 | 2.36 | 0.244 | 3.78 |
| ATCTCTTGGTAAGACTCAGTTCAGTGAAGAACGC | 0.682 | 0.216 | 1.42 | 1.19 | 1.11 | 1.12 | 2.04 | 0.274 | 1.84 | 0.518 |
| TAGCCTAGGTCATTCAGGGGCCAGTACAGAAAGC | 1.84 | 2.77 | -0.186 | 0.258 | 1.6 | 2.52 | -0.228 | 3.86 | -0.153 | 3.9 |
| AGAATGACGTTAAGATCAGGGAAACAGAATACAT | -0.994 | -0.522 | -0.562 | 0.191 | -0.654 | -0.527 | 0.305 | -0.498 | 0.719 | -0.268 |
| CCAGACAGGTGAAAGGTTACTCAGTCTGGTACGC | 1.76 | 3.47 | -0.162 | 0.368 | 1.65 | 2.74 | 0.256 | 4.24 | 0.58 | 2.22 |
| CGAACGAGTGCATGAGTTGATAGCAAATGCCGAT | -0.266 | -0.442 | -0.401 | 0.0555 | -0.0589 | 0.62 | 0.717 | 0.133 | -0.713 | 0.209 |
| GCATATAGGTAATACCAGGTGAAAGTCCGATTGT | 4.03 | 3.4 | 0.784 | 0.508 | 0.56 | 0.0811 | 0.268 | 1.47 | 0.331 | -0.00831 |
| CAGCCTAGGTCAGGGCCAGTAGAGGAGGAACGTT | 1.54 | 1.51 | -1.47 | -0.919 | 1.22 | -0.278 | -0.736 | 0.769 | -0.574 | 3.42 |
| CGTCCAGGGTCAGCAGGTCAGTGAAAGCGACGTG | 1.76 | 3.07 | -0.496 | -0.836 | 2.79 | 3.35 | 0.0152 | 4.85 | 0.53 | 4.69 |
| CAAACTAGGTCAAAGGGCAAAGTCGAGCCAACCA | 8.37 | 8.59 | 2.1 | 1.17 | 2.46 | 4.09 | 0.769 | 6.57 | 0.986 | 4.51 |
| ACTATTAGTTGAGACGAGGGCAACCAATAGGTTG | 0.183 | 0.992 | 0.202 | 0.799 | 0.0729 | 1.75 | 0.385 | 1.5 | 0.723 | 1.09 |
| GCTGCCAGGTCAGGTTGGTCAGCTAACGGGTACG | 0.771 | 1.4 | -0.447 | -1.57 | 0.22 | 0.724 | -0.291 | 1.25 | -0.438 | 3.23 |
| ATCGATAGGTCGAGGTGAGTATAGAGAAAGGGAA | -0.366 | 1.03 | 0.292 | 0.326 | 0.276 | 0.415 | -0.0359 | 0.853 | 0.359 | 1.94 |
